Source: PubChem BioAssay (NCATS)
Records with an inconclusive call do not appear. Activity calls are given as the source filed them. The call rests on the fitted dose curve; in most records, active means well fitted inhibition curve with a large enough effect; inconclusive means small, poorly fitted or top-dose-only effect; inactive means flat fitted curve, though single readings scatter.

How the values were obtained:
Experiment in all cases: qHTS profiling for inhibitors of Plasmodium falciparum proliferation (AID 504749); further: nearly all actives have a fitted effect of over 60% in size
Settings in all cases: P. falciparum in erythrocytes, SYBR Green DNA, 72 h; series mostly up to 28.7 µM
CP217 = test system: CP217
Outline: (§1)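 Parasite proliferation within erythrocytes, 72 h exposure. Endpoint: SYBR Green I fluorescence after overnight lysis at room temperature. Controls: 0.29 uM artemisinin, DMSO.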

CP237 = test system: CP237
Outline: as §1

CP238 = test system: CP238
Outline: as §1

CP247 = test system: CP247
Outline: as §1

CP250 = test system: CP250
Outline: as §1

CP252 = test system: CP252
Outline: as §1

CP256 = test system: CP256
Outline: as §1

CP260 = test system: CP260
Outline: as §1

CP262 = test system: CP262
Outline: as §1

CP265 = test system: CP265
Outline: as §1

Measured: Potency
Potency means the concentration at half of the fitted maximal effect.

CCC1(C)CC(=O)NC(=O)C1
inactive: all assays above

CC(C)Nc1ccc(Nc2ccccc2)cc1
active: CP217 5.01 µM | CP237 7.94 µM | CP238 10 µM | CP247 4.47 µM | CP250 5.01 µM | CP252 7.08 µM | CP256 7.94 µM | CP260 5.62 µM | CP262 4.78 µM | CP265 11.2 µM

O=C1CC[C@@]2(O)C3Cc4ccc(O)c5c4C2(CCN3CC2CC2)[C@H]1O5 (stereo partly drawn)
inactive: all assays above

N#CN
inactive: all assays above

O=Cc1ccco1
inactive: all assays above

O=C1CCCCC1CN1CCCCC1 (stereo not drawn)
inactive: all assays above

O=C(OCCN1CCCCC1)C(O)(c1ccccc1)c1ccccc1
inactive: all assays above

CCC1(c2ccccc2)C(=O)NC(=O)NC1=O
inactive: all assays above

[O]=[Cd]
inactive: all assays above

Clc1ccc(C2(Cn3cncn3)OCCO2)c(Cl)c1
inactive: all assays above

COc1ccc(OC)c(C(O)C(C)N)c1 (stereo not drawn)
inactive: all assays above

CCC(N)Cc1c[nH]c2ccccc12 (stereo not drawn)
inactive: all assays above

CC(C)CCON=O
inactive: all assays above

O=C1C2CC=CCC2C(=O)N1SC(Cl)(Cl)Cl (stereo not drawn)
inactive: all assays above

[O]=[Cr](=[O])([OH])[O][Cr](=[O])(=[O])[OH]
active: CP237 11.2 µM | CP260 11.2 µM
inactive: all other assays above

O=C/C=C/c1ccccc1
inactive: all assays above

C=CCC1(C(C)CCC)C(=O)N=C(S)NC1=O (stereo not drawn)
not listed: CP262
inactive: all other assays above

c1ccc2cc(CC3=NCCN3)ccc2c1
inactive: all assays above

C/C(=C\c1csc(C)n1)[C@@H]1C[C@@H]2O[C@]2(C)CCC[C@H](C)[C@H](O)[C@@H](C)C(=O)C(C)(C)[C@@H](O)CC(=O)O1
active: CP217 0.004 µM | CP237 0.0016 µM | CP238 0.0032 µM | CP247 0.0028 µM | CP250 0.0071 µM | CP252 0.0035 µM | CP256 0.0022 µM | CP260 0.0022 µM | CP265 0.004 µM

COc1ccc2c3c1O[C@H]1C(=O)CC[C@H]4[C@@H](C2)N(C)CC[C@]314
inactive: all assays above

O=c1[nH]cc(N(CCCl)CCCl)c(=O)[nH]1
inactive: all assays above

CN1c2ccccc2C(NCCCCCCC(=O)O)c2ccc(Cl)cc2S1(=O)=O (stereo not drawn)
inactive: all assays above

CCCC(C)C1(CC)C(=O)NC(=O)NC1=O (stereo not drawn)
inactive: all assays above

CC(C)(O)C1C2OC(=O)C1C1(O)CC3OC34C(=O)OC2C14C (stereo not drawn)
inactive: all assays above

ClC1C(Cl)C(Cl)C(Cl)C(Cl)C1Cl (stereo not drawn)
inactive: all assays above

O=C(O)C(Cl)(Cl)Cl
inactive: all assays above

CCCCNCC(O)c1ccc(O)cc1 (stereo not drawn)
inactive: all assays above

C=CCN1CCC23c4c5ccc(O)c4O[C@H]2C(=O)CC[C@@]3(O)C1C5 (stereo partly drawn)
inactive: all assays above

NCC(O)c1cccc(O)c1 (stereo not drawn)
inactive: all assays above

O=[N+]([O-])c1cc(I)c(O)c(I)c1
inactive: all assays above

CN1C2CCC1CC(OC(c1ccccc1)c1ccc(Cl)cc1)C2 (stereo not drawn)
active: CP217 7.08 µM | CP237 11.2 µM | CP238 10 µM | CP247 10 µM | CP250 10 µM | CP252 7.94 µM | CP256 7.08 µM | CP260 7.94 µM | CP262 5.36 µM | CP265 8.91 µM

[N-]=[N+]=CC(=O)OCC(N)C(=O)O (stereo not drawn)
not listed: CP260
inactive: all other assays above

CCNC(C)Cc1cccc(C(F)(F)F)c1 (stereo not drawn)
not listed: CP237
inactive: all other assays above

C[C@H]1CC[C@@H]2[C@@H](C)[C@H]3[C@H](C[C@H]4[C@@H]5CC=C6CC(O[C@@H]7O[C@H](CO)[C@H](O)[C@H](O[C@@H]8O[C@H](CO)[C@@H](O)[C@H](O)[C@H]8O)[C@H]7O[C@H]7O[C@@H](C)[C@H](O)[C@@H](O)[C@H]7O)CC[C@]6(C)[C@H]5CC[C@]34C)N2C1 (stereo partly drawn)
not listed: CP256
inactive: all other assays above

CNC(=O)Oc1ccccc1C(=O)Nc1ccccc1
inactive: CP237 | CP238 | CP250 | CP252 | CP260 | CP265

F/C(COc1ccc2c(c1)[nH]c1ccccc12)=C1/CN2CCC1CC2
active: CP237 6.31 µM | CP238 11.2 µM | CP260 5.62 µM | CP265 8.91 µM
inactive: CP262

c1csc(C2(N3CCCCC3)CCCCC2)c1
not listed: CP237
inactive: all other assays above

O=c1c2ccccc2[se]n1-c1ccccc1
inactive: CP252 | CP256 | CP260 | CP262

C[C@H]1CCC[C@H](O)CCCCCc2cc(O)cc(O)c2C(=O)O1
inactive: CP238 | CP247 | CP252 | CP256 | CP262 | CP265

CCC1(c2ccccc2)C(=O)NC(=O)N(C(=O)c2ccccc2)C1=O (stereo not drawn)
not listed: CP247
inactive: all other assays above

O=C(CS(=O)C(c1ccccc1)c1ccccc1)NO (stereo not drawn)
not listed: CP260
inactive: all other assays above

COC1=CC=C2[C@H]3Cc4ccc(OC)c5c4[C@@]2(CCN3C)[C@H]1O5
not listed: CP237
inactive: all other assays above

[Cl-].[Cl-].[Hg+2]
inactive: CP250 | CP262
active: CP217 8.91 µM | CP238 10 µM

COC([CH2][Hg])CNC(=O)c1ccccc1OCC(=O)O (stereo not drawn)
not listed: CP260
inactive: all other assays above

C[CH2][Hg][S]c1ccccc1C(=O)O
active: CP217 3.98 µM | CP237 1.26 µM | CP238 3.55 µM | CP247 3.16 µM | CP250 3.55 µM | CP252 3.16 µM | CP256 3.16 µM | CP260 1 µM | CP265 1.41 µM

COc1ccc2c(c1OC)C(=O)OC2C1c2cc3c(cc2CCN1C)OCO3 (stereo not drawn)
not listed: CP238 | CP262
inactive: all other assays above

C[N+]1(C)CCCCC1COC(=O)C(O)(c1ccccc1)c1ccccc1 (stereo not drawn)
not listed: CP256 | CP260
inactive: all other assays above

CN1[C@@H]2CC[C@H]1CC(OC1c3ccccc3CCc3ccccc31)C2 (stereo partly drawn)
inactive: CP256 | CP262 | CP265
active: CP217 3.16 µM | CP252 3.16 µM

CCCN1CCCC2Cc3[nH]ncc3CC21 (stereo not drawn)
not listed: CP262
inactive: all other assays above

OC(c1ccccc1)(c1ccccc1)C1CN2CCC1CC2 (stereo not drawn)
not listed: CP237 | CP247 | CP260
inactive: all other assays above

CCC1(c2ccccc2)C(=O)NC(=O)N(C)C1=O (stereo not drawn)
not listed: CP260 | CP265
inactive: all other assays above

CCCC(=O)OC(C(Cl)(Cl)Cl)P(=O)(OC)OC (stereo not drawn)
not listed: CP256
inactive: all other assays above
